# Assay results published in PubChem BioAssay (Tox21).
# Records with an inconclusive call do not appear. Entries that show only a call come without a potency. Active and inactive are the calls of the source. Calls come from the whole dose curve; as a rule, active = well fitted cell-killing curve with a large enough effect in the repeat runs; inconclusive = weak or mixed curves, or effect the other way; inactive = flat fitted curve, though single readings scatter.
# Experiment: qHTS assay to identify small molecule that activate the aryl hydrocarbon receptor (AhR) signaling pathway - cell viability counter screen (AID 743086);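 note: HepG2 liver cells carrying the AhR DRE luciferase reporter; nearly all actives have a fitted effect of over 45% in size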
# Conditions: HepG2-AhR-luc viability, CellTiter-Fluor, 24 h; series mostly up to 70.3 µM
# Description: U.S. Tox21 Program National Center for Advancing Translational Sciences [NCATS] NIH Chemical Genomics Center [NCGC] U.S. Environmental Protection Agency [EPA] National Institutes of Environmental Health Sciences [NIEHS] National Toxicology Program [NTP] U.S. Food and Drug Administration [FDA] Tox21 Assay overview: The Aryl hydrocarbon Receptor (AhR), a member of the family of basic helix-loop-helix transcription factors, is crucial to adaptive responses to environmental changes. AhR mediates cellular responses to environmental pollutants such as aromatic hydrocarbons through induction of phase I and II enzymes but also interacts with other nuclear receptor signaling pathways A cell based HepG2-AhR-luc assay (HG2L7.5c1 cell line, developed by Dr. Michael S. Denison, University of California at Davis) was used to assess the activation of AhR. HepG2 (human hepatocellular carcinoma) cells were stably transfected with an Ah receptor-responsive firefly luciferase reporter gene plasmid containing 20 dioxin responsive elements and luciferase reporter gene. Increased luciferase activity can be used to identify the compounds that induce AhR activation. The cytotoxicity of the compounds screened against the HepG2-AhR-luc cell line was tested in parallel by measuring the cell viability using CellTiter-Fluor assay in the same wells.
# Tox21 Assay Protocol Summary: 4000 cells in 5 uL/well were dispensed into white wall/solid bottom 1536-well plates using a Multidrop Combi (Thermo Fisher Scientific Inc., Waltham, MA) dispenser. After the assay plates were incubated at 37C for 5 h, 23 nL of compound or DMSO vehicle was transferred to the assay plates by a pintool station (Kalypsys, San Diego, CA). The plates were incubated at 37C for 24 hr. For cell viability measurement, 1 ul/well of CellTiter-Fluor reagent (Promega, Madison, WI) was added into the assay plates using a Flying Reagent Dispenser (FRD) (Aurora Discovery, CA),and then the assay plates were incubated at 37C for 30 min. The fluorescence intensity in the plates was measured using a ViewLux plate reader (PerkinElmer, Shelton, CT), followed by the addition of 4 uL of ONE-Glo Luciferase Assay reagent (Promega) using an FRD (Aurora Discovery). After the assay plates were incubated at room temperature for 30 min, luminescence intensity was measured using a ViewLux plate reader (Perkin Elmer).
row,SMILES,Potency
1,N#CCCOCCOCCC#N,inactive
2,O=C(O)c1ccccc1C(=O)OCc1ccccc1,inactive
3,C=C(C)C(=O)OC,inactive
4,CC(=O)Nc1ccc(C)cc1,inactive
5,CCCCCCCCCCCCOC(C)=O,inactive
6,CCCCCC(=O)OCC,inactive
7,C=CCOc1c(Br)cc(Br)cc1Br,inactive
8,CC(C)CCC(=O)CCC(C)C,inactive
9,CC1(N)CCC(C(C)(C)N)CC1 (stereo not given),inactive
10,CCCCCCCCCCCCCCCC(=O)NCCO,inactive
11,CCOC(=O)CC(CC(=O)OCC)(OC(C)=O)C(=O)OCC,inactive
12,CC(C)=CC(C)(C)C,inactive
13,Cc1cccc(Nc2ccncc2S(=O)(=O)NC(=O)NC(C)C)c1,inactive
14,CCC(C)(CCC(C)C)C(=O)[O-].CCC(C)(CCC(C)C)C(=O)[O-].[Zn+2] (stereo not given),inactive
15,Cc1ccccc1OCC1CO1 (stereo not given),inactive
16,COC(=O)CCC(=O)O,inactive
17,COCCOCCOCCOC,inactive
18,CN(C1CCCCC1)S(=O)(=O)c1ccccc1N,inactive
19,Cc1cc(C)cc([N+](=O)[O-])c1,inactive
20,CO/N=C(/C(=O)N[C@@H]1C(=O)N2C(C(=O)O)=C(Cn3nnc(C)n3)CS[C@H]12)c1csc(N)n1,inactive

row,SMILES,Potency
1,CCCCCCCCCCC,inactive
2,CCCCCCCCCOCC1CO1 (stereo not given),inactive
3,CC(=O)OC(C)(C)Cc1ccccc1,inactive
4,Cc1cc(O)c2c(c1)C(=O)c1cccc(O)c1C2=O,inactive
5,CC(=O)Nc1ncc([N+](=O)[O-])s1,inactive
6,CCCCC(=O)N(C)C,inactive
7,CC(Cl)COP(=O)(OCC(C)Cl)OCC(C)Cl (stereo not given),inactive
8,CC(C)C(=O)c1ccccc1,inactive
9,CCOc1ccc(NC(=O)OC(C)C)cc1OCC,inactive
10,CCC(O)C(C)(C)C (stereo not given),inactive
11,C[N+](C)(C)CC(O)CCl (stereo not given),inactive
12,CCN(CCC#N)c1ccccc1,inactive
13,CC(C)COC(=O)CCCCC(=O)OCC(C)C,inactive
14,Cc1c(C(C)C)c(=O)n(-c2ccccc2)n1C,inactive
15,O=[Si]=O,inactive
16,O=CN1CCOCC1,inactive
17,C1=CCC(c2ccccc2)CC1 (stereo not given),inactive
18,NCCc1ccn[nH]1,inactive
19,CC(=O)/C=C/c1ccco1,inactive
20,Nc1ccc(/C=C/c2ccc(N)cc2S(=O)(=O)O)c(S(=O)(=O)O)c1,inactive
